Cycloheximide cs: Cycloheximide Counterscreen for Small Molecule Inhibitors of Shiga Toxin; max response, %; 300,000 tested, 12% active; cell reporter, cycloheximide protein synthesis inhibition counterscreen; AID 2314, 2010; in the data active = max response mostly above about 13%, no sharp cut-off; inactive = mostly below about 14%; note: read at 38.3 µM for the half of the compounds with a filed dose; 0% is about no effect
SARS PLP yeast: qHTS of Yeast-based Assay for SARS-CoV PLP; S. cerevisiae expressing SARS-CoV PLpro, growth rescue; Potency, µM (series often up to 32.9 µM), inactives show at the highest dose activity, positive = growth rescue, hits mostly activators; 330,000 tested, 0.19% active; AID 485353, 2010; note: potency is the fitted concentration of half-maximal effect; 0% is about no effect; nearly all actives have a fitted effect of over 55% in size
LmPK inhibitor: qHTS Assay for Inhibitors of Leishmania Mexicana Pyruvate Kinase (LmPK); Q27686; purified LmPK, Kinase-Glo ATP luminescence, 1 h; Potency, µM (top dose mostly 57.5 µM), inactives show at the highest dose activity change, negative = inhibition, actives largely listed as inhibitors; 290,000 tested, 0.37% active; active = well fitted curve in the direction sought with a large enough effect; inconclusive = small, poorly fitted or top-dose-only effect, or another doubt; inactive = no such curve, though single readings can be large; an effect the other way counts as inactive or inconclusive; note: potency is the fitted concentration of half-maximal effect; % is set by controls: 0 for no effect and ±100 for the full control effect
Target sequence (Q27686 whole entry, looked up): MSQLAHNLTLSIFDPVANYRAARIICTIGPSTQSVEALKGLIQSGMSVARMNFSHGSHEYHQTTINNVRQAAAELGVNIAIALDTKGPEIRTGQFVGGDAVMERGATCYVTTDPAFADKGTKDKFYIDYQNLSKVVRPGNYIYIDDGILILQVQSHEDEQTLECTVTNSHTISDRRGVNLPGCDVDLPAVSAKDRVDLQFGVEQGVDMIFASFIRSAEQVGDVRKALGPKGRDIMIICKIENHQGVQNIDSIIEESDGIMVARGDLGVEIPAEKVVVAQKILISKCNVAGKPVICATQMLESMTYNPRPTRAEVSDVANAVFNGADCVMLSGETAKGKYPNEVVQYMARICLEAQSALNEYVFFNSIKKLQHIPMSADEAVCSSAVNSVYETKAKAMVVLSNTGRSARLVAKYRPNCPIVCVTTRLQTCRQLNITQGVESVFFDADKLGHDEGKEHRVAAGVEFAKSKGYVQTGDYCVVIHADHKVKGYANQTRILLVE
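In 50 mM imidazole pH 7.2 with 7 mM MgCl2, LmPK (0.1 nM) turned over PEP (0.5 mM) and ADP (0.1 mM) for 1 h at room temperature. Luciferase read-out of ATP.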
NS1 inh: qHTS Assay for Inhibitors of Influenza NS1 Protein Function. Potency, µM (titrated, usually from 46.1 µM), for inactives: at the top dose activity, positive = more growth. 270,000 tested, 0.4% active; note: potency is the fitted concentration of half-maximal effect; actives are rising curves; nearly all actives have a fitted effect of over 50% in size
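In this qHTS, NS1 from influenza A is expressed in budding yeast, where it slows growth. Cells are switched from glucose to 2% galactose medium (pH 6.0, -URA), treated with compound, and growth recovery is read at OD600.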
Shiga toxin inh: A qHTS for Small Molecule Inhibitors of Shiga Toxin; Vero cells, Shiga toxin protein synthesis inhibition reporter; inhibition, % at 38.7 µM; 290,000 tested, 9.2% active; AID 2315, 2010; in the data active = inhibition mostly above about 28%, no sharp cut-off; inactive = mostly below about 43%; note: 0% is about no effect
Tb PYK inh: qHTS of Trypanosoma Brucei Inhibitors. pyruvate kinase (Trypanosoma brucei), Q57TT1. TbPYK enzyme, Kinase-Glo Plus ATP luminescence, 45 min. Potency, µM (titrated, usually from 76.8 µM), inactives show at the highest dose activity, negative = inhibition, most hits filed as inhibitors. 410,000 tested, 0.12% active; active = well fitted curve in the direction sought with a large enough effect; inconclusive = small, poorly fitted or top-dose-only effect, or another doubt; inactive = no such curve, though single readings can be large; an effect the other way counts as inactive or inconclusive; note: potency is the fitted concentration of half-maximal effect; % is set by controls: 0 for no effect and ±100 for the full control effect; nearly all actives have a fitted effect of over 50% in size
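Luminescent Kinase-Glo Plus end-point after 45 min room-temperature reaction of T. brucei pyruvate kinase started with 130 uM ADP (final). Buffer TEA 50 mM pH 7.2 with KCl, MgCl2, BSA, Tween-20; titration-based qHTS with fitted concentration-effect curves.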
An asterisk follows results filed as active; ? = inconclusive; . = no result shown; + = active, no number; [ ] = dose if it differs, or a comment. The sample as a whole holds a higher share of hits than the screen did. Unless noted, calls come from the whole dose curve.

SMILES	Cycloheximide cs	SARS PLP yeast	LmPK inhibitor	NS1 inh	Shiga toxin inh	Tb PYK inh
CCN(CC)C(=O)c1cccc(-c2csc(C(C)(NC(C)=O)c3ccc(OC)cc3)n2)c1 (configuration not stated)	.	.	.	.	.	-7.8%
Cc1ccccc1Nc1nc(N)c2ccccc2n1	20.7*	-2.9%	?	-4.8%	51.5*	?
O=C(NCc1ccccc1Cl)c1ccccc1NC(=O)c1nsc2ccccc12	.	.	.	.	.	-12.9%
COc1ccc(C(=O)COC(=O)c2ccc(N(C)C)cc2)cc1	-1.4	13.0%	-0.4%	2.1%	-10.7	3.0%
N#C/C(=C(/O)CCl)c1nc(-c2ccccc2)cs1	21.3*	-0.5%	0.0%	-1.8%	52.4*	-1.8%
Cc1ccc(-c2nc3cc(N)ccc3o2)c(C)c1	33.2*	1.0%	-5.6%	6.9%	66.0*	4.5%
Cc1ccc(OC(C)C(=O)Nc2ccc3c(c2)n(C)c(=O)n3C)c(C)c1 (configuration not stated)	0.1	5.3%	-0.8%	6.5%	1.3	-0.3%
COc1ccc(CS(=O)(=O)CC(C)(O)c2ccccc2)cc1 (configuration not stated)	-6.0	0.0%	8.7%	0.9%	-10.0	-2.5%
COc1ccc(C(CNC(=O)c2ccc(Cl)c(NC(=O)c3cccs3)c2)N2CCCC2)cc1 (configuration not stated)	.	0.8%	.	.	.	1.9%
N#C/C(=C\c1ccc(-c2ccccc2[N+](=O)[O-])o1)C(N)=O	-0.7	-0.7%	5.5%	-2.7%	3.9	-4.4%
CCn1cc(SCC(=O)N2CCOCC2)c2ccccc21	30.1*	3.6%	1.2%	-11.5%	68.0*	-14.3%
CC#CC[C@@H](C)[C@@H](O)/C=C/[C@H]1[C@H]2c3cccc(CCCC(=O)O)c3O[C@H]2C[C@@H]1O	.	.	.	.	.	-3.2%
O=C(O)CC[P+](c1ccccc1)(c1ccccc1)c1ccccc1	.	.	.	-1.9%	.	.
COc1ccc(-c2cc3ccc(O)c(CN4CCOCC4)c3oc2=O)cc1OC	.	.	.	.	.	-7.6%
CCN1C(=O)/C(=C2/Sc3ccccc3N2CC)SC1=S	-2.4	-4.3%	2.4%	-2.3%	.	-5.8%
O=C(c1nc2ccccc2s1)N1CCSCC1	29.2*	1.8%	-13.0%	3.9%	134.7*	-0.2%
CCOC(=O)CC1=NN(c2ccccc2)C(=O)C1	-1.6	3.3%	-1.2%	8.0%	4.6	-9.7%
Cc1ccc(C(=O)N/N=C\C2CC=CCC2)cc1[N+](=O)[O-] (configuration not stated)	7.6	-3.6%	0.7%	-11.3%	-4.9	5.4%
O=C1/C(=C/c2ccccc2)CCC1C1CCCC1 (configuration not stated)	39.8*	3.6%	-9.5%	1.3%	76.1*	1.5%
Oc1ccc(/C=N/N2CCCCC2)cc1O	11.1	4.7%	-0.2%	1.1%	5.7	-12.2%
Clc1ccc(OCc2cnc(Cl)s2)cc1	25.6*	1.1%	-4.5%	-8.8%	49.5	-7.7%
CN1CCN(c2ccc(NC(=S)NC(=O)/C=C/c3ccco3)cc2)CC1	44.4*	4.8%	2.4%	?	105.6*	-1.5%
CC[C@@H](O)C(C[C@@H](C)N(C)C)(c1ccccc1)c1ccccc1	.	.	.	.	.	-7.7%[157 µM]
CCCCNC(=O)CCC(=O)Nc1ccc2nc(N3CCOCC3)cc(C)c2c1	12.7	-7.3%	-7.1%	1.5%	-5.8	-2.3%
CSc1nc(NCC(C)C)c2c3c(sc2n1)CN(C)CC3	-0.4	-0.1%	1.2%	4.0%	-10.2	4.7%
SMILES	Cycloheximide cs	SARS PLP yeast	LmPK inhibitor	NS1 inh	Shiga toxin inh	Tb PYK inh
Nc1cccc(NC(=O)c2ccco2)c1	8.1*	1.2%	-2.7%	5.0%	15.6	4.8%
O=C(CC(=O)Nc1ccccn1)Nc1ccccn1	18.0*	3.1%	0.3%	-11.8%	14.7	5.9%
O=C(Nc1nnc(C2CCCO2)s1)c1cccs1 (configuration not stated)	17.3*	-0.7%	-19.5%	5.3%	19.5	-11.6%
O=C(Nc1nc2ccsc2c(=O)s1)c1ccc(F)cc1	45.3*	-0.6%	-13.1%	-7.0%	80.8*	-11.8%
Cc1ccc(C(=O)CSc2nc3ccccc3c(=O)[nH]2)cc1	14.9*	-2.8%	11.5%	-5.4%	4.9	-1.9%
CC(C)(C)NC(=O)C(c1ccncc1)N(C(=O)Cn1nnc(-c2ccc(F)cc2)n1)c1ccccc1F (configuration not stated)	20.6*	-0.8%	-4.8%	-2.7%	37.7	0.1%
C[C@H]1CN([C@@H](C)CO)S(=O)(=O)c2ccc(C#CC3(O)CCCC3)cc2O[C@@H]1CN(C)C(=O)Cc1cccnc1	.	.	.	.	.	-10.4%
O=Cc1c(N2CCN(c3ccccc3)CC2)nc2ccccn2c1=O	31.3*	-0.6%	0.9%	-7.3%	54.1*	2.3%
O=c1[nH]c(-c2ccco2)nc2sc3c(c12)CCCC3	50.7*	-53.8%	-5.1%	-25.8%	91.0*	-6.6%
CC(C)c1ccc(/C=C2\SC(=S)N(CC(=O)NCCCN3CCOCC3)C2=O)cc1	39.1*	1.4%	-3.1%	6.5%	46.4	-10.1%
CC(Sc1nc(N)cc(N)n1)C(=O)NCCC1=CCCCC1 (configuration not stated)	.	1.3%	.	.	.	1.2%
Cc1noc(C)c1C(=O)Nc1cc(S(=O)(=O)N2CCCCC2)ccc1N(C)C	.	-0.8%	.	.	.	1.3%
CC(C)(C)Nc1cccccc1=O	-8.4	4.9%	-3.9%	-4.5%	-17.9	2.5%
O=C(COCc1cc(-c2ccco2)on1)Nc1ccc(OC(F)(F)F)cc1	.	.	.	.	.	-6.9%
Nc1cc(N)nc(SCCc2ccccc2)n1	16.5*	-14.2%	-3.7%	-19.5%	26.3	-1.9%
Clc1cccc(N/N=C/c2ccc(N3CCOCC3)s2)c1	22.8*	-58.6%	1.4%	10.0%	17.5	-9.3%
COc1ccc(Cn2c(-c3ccc(OC)cc3)nc3ccccc32)cc1	7.4	-32.1%	2.0%	-4.9%	11.9	-0.4%
N#CCSc1nnc(Nc2ccccc2)s1	12.2	-5.7%	-0.7%	1.5%	35.3	0.0%
Cc1ccc(-c2noc(-c3cc4ccccc4oc3=O)n2)cc1	24.7*	2.0%	0.3%	-6.3%	41.5	0.1%
Cc1cc(C)c(C#N)c(SCC(=O)Nc2ccccc2C(N)=O)n1	23.3*	-4.3%	3.9%	5.9%	51.4*	-14.8%
Oc1ccc(N=C/C=C/c2ccc(Br)cc2)cc1-c1nc2ccccc2s1	36.2*	-4.2%	-12.5%	17.4%	40.3*	.
COC(CNC(=S)Nc1ccc([N+](=O)[O-])cc1)OC	14.1*	18.6%	1.4%	8.8%	+	-9.9%
Cc1cccc(NCc2ccccc2O)c1	17.9*	-9.3%	-2.1%	-1.8%	24.7	-5.7%
O=C(Nc1cccc(-c2nc3cccnc3s2)c1)c1cccc(Br)c1	.	.	.	.	.	-20.3%
O=C1N/C(=C\c2ccc(O)cc2)C(=O)c2ccccc21	33.9*	-38.6%	10µM*	9.7%	42.0	?
Cc1oc(-c2ccc(Cl)cc2)nc1CN1CCCC(C(=O)NCc2ccccc2)C1 (configuration not stated)	.	.	.	.	.	-3.0%

Assay outcomes as filed in PubChem.
